KKLEB cytotox: cytotoxicity in KKLEB CF airway cells, primary screen, cytotoxicity control for CF NF-kB inhibitor project, cell-based, uHTS, fluorescence assay plates; KKLEB CF airway cells viability, ATPlite luminescence, overnight; hits give low values; cells stimulated with P. aeruginosa culture filtrate; activity change (cytotoxicity), % at 5 µM; 360,000 tested, 0.36% active; AID 602141, 2011;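 active = corrected activity change at or below -50% at 5 µM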
Peg3 promoter: Peg3 promoter-driven luciferase inhibitors, primary screen, cell-based, HeLa, luciferase luminescence; inhibition, % at 20 µM; HeLa PEG-Prom luciferase reporter, overnight; 360,000 tested, 1.7% active; AID 588405, 2011;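 active = inhibition of at least 50% at 20 µM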
ABHD5-PLIN5 inh: ABHD5-PLIN5 interaction inhibitors, primary screen, cell lysate, split luciferase complementation, luminescence; Split G. princeps luciferase complementation, 4 h; AID 602281, 2012; 360,000 tested, 0.78% active; inhibition, % at 4 µM;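 active = inhibition above the mean inhibition across every tested compound plus 3 SD, cut at about 22% in these data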;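 note: 0% = DMSO only wells and the 100% control is not disclosed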
CF NFkB block: inhibitors of PAF-induced NF-kB signaling, primary screen, cell-based, GFP fluorescence, uHTS. KKLEB NF-kB-GFP reporter, GFP fluorescence overnight. inhibition, % at 5 µM. 360,000 tested, 0.86% active. AID 588850, 2011;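 active = at least 50% inhibition at 5 µM, scaled per plate between neutral and stimulator controls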;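 note: PAF is a Pseudomonas aeruginosa culture filtrate used as stimulus; plate controls were PAF-stimulated DMSO wells for no effect and unstimulated DMSO wells for full effect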
HIF-2a block: HIF-2a reporter inhibitors, primary screen, luminescence, 786-0 RCC cells | 786-0 RCC cells HIF-2a reporter, luciferase luminescence, overnight | inhibition, % at 18.8 µM | 360,000 tested, 0.72% active;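 active = inhibition of the luminescence signal of 40% or more relative to plate controls, in a single-dose primary screen at 18.75 µM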
TRPM1 prom inh: inhibitors of MITF-dependent TRPM1 promoter reporter, primary screen, cell-based, SK-MEL-5, single point, luciferase; SK-MEL-5 TRPM1 promoter luciferase, 24 h; inhibition, % at 12.5 µM; 330,000 tested, 0.83% active;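 active = mean inhibition across replicates of 60% or more, whatever share of single replicates reaches that level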
ABHD5-PLIN5 conf: ABHD5-PLIN5 interaction inhibitors, confirmation, biochemical, luminescence. shares compounds with ABHD5-PLIN5 inh. inhibition, % at 4 µM. 2,200 tested, 67% active. AID 651612, 2012; in the data active = inhibition above about 23%;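 note: 0% = DMSO vehicle wells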
HNF4 split-luc: HNF4 dimerization inhibitors, counter-screen for ABHD5-PLIN5 interaction inhibitor project, biochemical, split-luciferase complementation, luminescence | inhibition, % at 4 µM | shares compounds with ABHD5-PLIN5 inh | 2,200 tested, 77% active | AID 651674, 2012;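 active = mean inhibition across replicate wells exceeding the computed hit threshold, cut at about 13% in these data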;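 note: light from luciferase halves that rejoin when HNF4 fusion proteins dimerize; 0% = DMSO only wells and the 100% control is not given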
An asterisk follows results filed as active; x = not tested or not shown. Sampled rows, rich in hits. Any-hit rate of the full collection: about 3%.

SMILES	KKLEB cytotox	Peg3 promoter	ABHD5-PLIN5 inh	CF NFkB block	HIF-2a block	TRPM1 prom inh	ABHD5-PLIN5 conf	HNF4 split-luc
Cc1ccc2c(c1)/C(=C/c1ccc(F)cc1)C(=O)N2	8.8	27.3	34.2*	-5.1	24.6	11.9	45.4*	35.6*
CCN1/C(=C/c2ccc3ccccc3[n+]2CCCS(=O)(=O)[O-])C=Cc2cc(C)ccc21	-5.6	11.3	13.2	-6.7	9.0	5.9	x	x
CC(=O)c1ccc(OCc2cn(CC(=O)c3ccc(O)cc3)nn2)cc1	-7.2	-1.6	23.5*	24.1	-3.7	6.8	20.4	23.7*
O=S(=O)(Nc1nc2ccccc2nc1NCc1ccco1)c1ccc(F)cc1	-7.8	7.1	24.7*	9.9	-6.8	-8.5	5.4	6.4
COc1cc(C(C)=O)ccc1OCc1cn(CC(=O)c2ccc(O)cc2)nn1	-9.7	-6.3	24.9*	3.1	-9.2	0.4	53.0*	31.1*
CNc1ccc(Br)cc(C(=O)/C=C/c2ccc(OC)cc2OC)c1=O	0.5	-45.4	14.2	-2.1	4.0	9.6	x	x
O=C(N[C@@H](Cc1ccccc1)C(=O)CCl)OCc1ccccc1	-19.0	70.0*	65.5*	36.9	-11.5	95.8*	96.5*	106.5*
COc1ccc(OC(F)(F)F)cc1CC1(C)C(=O)Nc2ccc(-c3ccsc3)cc21 (stereo not given)	-15.4	10.7	-8.6	17.7	-1.7	x	x	x
O=C(Cc1ccc(NC2=NC3CS(=O)(=O)CC3S2)cc1)NCCc1ccccc1 (stereo not given)	-2.3	-0.6	-0.2	-3.2	16.1	x	x	x
O=C1NC(=O)/C(=C/c2cccc([N+](=O)[O-])c2)N1	5.4	22.9	-0.3	-16.4	5.2	5.7	x	x
Cc1noc(C)c1S(=O)(=O)N(C)C[C@@H]1OCc2cnnn2CCCC(=O)N([C@H](C)CO)C[C@@H]1C	-4.3	-10.5	-1.1	1.2	-1.3	x	x	x
COc1ccc(-c2noc(N3CCCC(C(=O)Nc4ccc(F)cc4F)C3)n2)cc1 (stereo not given)	-3.0	-113.5	-3.0	1.7	-103.4	-25.4	x	x
Cc1ccc2cccnc2c1NC(=S)NC(=O)c1ccccc1	18.4	16.2	35.5*	-16.4	7.4	-1.2	14.5	31.6*
C#CCOCCOCCOCCNc1nc(N2CCN(C(=O)CCCCCCCCCCNC(=O)Cn3cc(CCCCCN)nn3)CC2)nc(N2CCN(C(=O)CCCCCCCCCCNC(=O)Cn3cc(C[C@@H](C)O)nn3)CC2)n1	7.1	26.6	46.8*	13.9	-7.2	-6.1	4.6	-14.0
CC1OC(CC(=O)O)CC2=C1C(=O)c1c(O)cccc1C2=O (stereo not given)	-105.0*	100.1*	98.9*	101.0*	87.4*	113.0*	4.2	5.3
COc1ccc(C=C(C(=O)c2ccccc2)C(=O)c2ccccc2)cc1	-8.1	-318.7	60.2*	10.7	-104.6	x	60.5*	55.6*
Nc1ccc(-c2nc3ccccc3o2)cc1	-2.4	-305.7	-6.5	-16.2	-129.5	0.3	x	x
Oc1ccccc1N1CCN(c2ncnc3scc(-c4ccc(F)cc4)c23)CC1	9.2	49.4	-1.8	33.6	23.2	6.9	x	x
Cc1ccc2nc(N(CCN(C)C)C(=O)/C=C/c3cccs3)sc2c1	-18.9	14.9	35.0*	-0.3	18.3	4.5	17.7	6.0
O=C(Nc1nc(-c2ccco2)c(-c2ccco2)s1)C1CCC1	1.6	-33.5	35.7*	-4.8	-41.5	7.6	12.7	46.0*
Cc1cc(C)nc(SCc2ccc(C(=O)N/N=C/c3ccncc3)cc2)n1	-3.5	5.8	6.0	2.4	15.0	4.7	x	x
C/C(=C/c1ccccc1)C(=O)N1CCN(c2ccccc2F)CC1	-3.3	10.0	-4.3	12.3	-80.5	6.8	x	x
CCc1sc(C(C2C(=O)CC(C)(C)CC2=O)C2C(=O)CC(C)(C)CC2=O)cc1[N+](=O)[O-]	0.0	0.0	52.3*	3.7	13.6	17.3	101.5*	98.0*
C[C@@H]1CN([C@@H](C)CO)C(=O)c2c(c3ccccc3n2C)-c2ccccc2CO[C@H]1CN(C)S(=O)(=O)c1ccc(C(F)(F)F)cc1	4.3	10.8	-12.8	5.5	2.7	x	x	x
